Measurements published in PubChem BioAssay.
Calls of active or inactive are those of the source.

What was measured:
Albumin (Bos taurus) = Albumin (Bos taurus) (UniProt P02769); experiment: bovine serum albumin binders on microarray, profiling panel, artefact control for SMM control protein annotation, biochemical, small-molecule microarray, Alexa647 label, 635/667 nm fluorescence (AID 1118); details: BSA-A647 binding, fluorescence 635 nm, higher = more signal;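 note: score merges 667 nm emission intensity and signal-to-noise per printed compound spot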
Albumin (Bos taurus), sequence (P02769 whole entry, looked up): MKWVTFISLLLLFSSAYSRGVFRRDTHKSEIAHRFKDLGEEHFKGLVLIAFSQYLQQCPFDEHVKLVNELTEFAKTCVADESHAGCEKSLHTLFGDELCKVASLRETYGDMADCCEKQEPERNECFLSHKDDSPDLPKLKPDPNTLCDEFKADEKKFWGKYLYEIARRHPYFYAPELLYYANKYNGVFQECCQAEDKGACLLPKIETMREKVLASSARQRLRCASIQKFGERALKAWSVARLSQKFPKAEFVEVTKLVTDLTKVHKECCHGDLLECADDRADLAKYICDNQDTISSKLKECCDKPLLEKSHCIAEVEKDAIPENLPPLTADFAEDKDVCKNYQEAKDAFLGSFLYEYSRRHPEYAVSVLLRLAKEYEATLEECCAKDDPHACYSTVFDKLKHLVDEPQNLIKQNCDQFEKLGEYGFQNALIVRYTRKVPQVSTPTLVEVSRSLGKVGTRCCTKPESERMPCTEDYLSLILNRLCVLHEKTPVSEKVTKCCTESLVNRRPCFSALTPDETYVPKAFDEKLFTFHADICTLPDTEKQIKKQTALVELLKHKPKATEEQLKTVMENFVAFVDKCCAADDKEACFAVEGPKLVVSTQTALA

[1] = small-molecule microarray binders of probe aXIP, primary screen, biochemical, NeuroSMM set, 635/667 nm fluorescence (AID 1119); details: higher = more signal, called active from +8 up or from −8 down;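 note: probe is the protein aXip251-270 applied at 1 µg/mL to compound-printed slides; binding of probe to printed compounds measured as 667 nm fluorescence plus signal to noise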
[2] = small-molecule binders of probe aNOTCH3, primary screen, biochemical, small-molecule microarray, 635/667 nm fluorescence (AID 1120); details: higher = more signal;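 note: probe is a biotin-tagged antibody raised against NOTCH3 rather than NOTCH3 protein; score merges spot fluorescence near 667 nm with spot signal to noise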
[3] = small-molecule binders of probe aNOTCH2, primary screen, biochemical, small-molecule microarray, 635/667 nm fluorescence (AID 1121); details: higher = more signal;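 note: score merges feature fluorescence read at 667 nm with its signal to noise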
[4] = molecular target: Carbonic anhydrase 2 (Homo sapiens) (UniProt P00918); experiment: CAII small-molecule binders, profiling panel, biochemical, small-molecule microarray, Alexa647-labelled CAII (AID 1122); details: CAII-A647 binding fluorescence, higher = more signal
[5] = COS7 lysate on small-molecule microarray, probe aHis, 635 nm (AID 1123); details: COS7 cell lysate, fluorescence, higher = more signal;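 note: z-score combines 667nm fluorescence intensity with signal-to-noise per printed compound spot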
[6] = compound binding in COS7 lysate, probe aLAP1, primary screen, cell lysate, small-molecule microarray (AID 1124); details: probe aLAP1, fluorescence, higher = more signal;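 note: lysate comes from COS7 cells expressing LAP1 and is applied at 0.3 µg/mL; score merges spot fluorescence near 667 nm with signal-to-noise over triplicate slides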
Sam68 (KHDRBS1) = experiment: Sam68 small-molecule binders, primary screen, biochemical, small-molecule microarray, 635 nm fluorescence (AID 1125); details: small-molecule microarray binding, higher = more signal;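 note: score merges 667 nm channel intensity with signal to noise over triplicate slides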
[7] = system: Chordin-like protein 2 (CHRDL2); experiment: CHRDL2 small-molecule binders, primary screen, biochemical, small-molecule microarray, 635 nm fluorescence (AID 1126); details: small-molecule microarray binding, fluorescence 635 nm; higher = more signal;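 note: printed compound slides probed with Chrdl2 protein at 4 µg/mL for 1 h at 4 C; score merges 667 nm emission intensity with signal to noise over three replicate slides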
[8] = molecular target: Concanavalin-A (Canavalia ensiformis) (UniProt P02866); experiment: ConA small-molecule binders, primary screen, artefact control for SMM control protein annotation, biochemical, small-molecule microarray, Alexa647 label, 635 nm (AID 1127); details: ConA-A647 binding fluorescence, higher = more signal;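 note: z combines 667 nm emission intensity with signal-to-noise across three replicate slides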
Concanavalin-A (Canavalia ensiformis), sequence (P02866 whole entry, looked up): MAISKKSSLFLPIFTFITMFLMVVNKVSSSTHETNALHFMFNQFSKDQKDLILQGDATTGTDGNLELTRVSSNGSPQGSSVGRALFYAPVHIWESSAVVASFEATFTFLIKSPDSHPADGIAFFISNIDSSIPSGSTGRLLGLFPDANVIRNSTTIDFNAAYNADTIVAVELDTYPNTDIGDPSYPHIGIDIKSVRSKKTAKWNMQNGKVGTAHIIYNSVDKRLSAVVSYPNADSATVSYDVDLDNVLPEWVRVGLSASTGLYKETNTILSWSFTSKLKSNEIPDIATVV

| Structure (SMILES) | composite z-score (Albumin (Bos taurus)) | composite Z-score [1] | composite z-score [2] | composite z-score [3] | composite z-score [4] | composite z-score [5] | composite z-score [6] | composite z-score (Sam68 (KHDRBS1)) | composite z-score [7] | composite z-score [8] |
| --- | --- | --- | --- | --- | --- | --- | --- | --- | --- | --- |
| COc1ccc([Si](C)(C)[C@@H]2[C@@H](CC(=O)N3Cc4ccccc4C[C@H]3CO)O[C@]3(C(=O)N(Cc4ccc(N5CCC5=O)cc4)c4ccccc43)[C@H]2C)cc1 | 0.502 | -0.0662 (inactive) | -0.0362 | -0.234 | 0.337 | 1.14 | 0.421 | 1.24 | 1.19 | 1.08 |
| [N-]=[N+]=Nc1ccccc1C[C@]1(C(=O)O)N=C(c2ccc(OCCCO)cc2)O[C@H]1c1ccccc1N=[N+]=[N-] | 0.893 | 0.644 (inactive) | 0.293 | 0.166 | 0.57 | 2.84 | 0.871 | 1.32 | 0.135 | 1.13 |
| COc1cc(C(O)C2C=CC3C(=O)N(Cc4ccccc4)C(=O)C3N2n2cnnc2)cc(OC)c1OC (stereo not given) | 0.578 | -0.0603 (inactive) | 0.401 | 0.202 | 0.686 | 1.1 | 1.01 | 0.462 | -0.141 | 0.458 |
| C=C(COC)C(=O)CC[C@H](OC(=O)c1cccnc1)c1ccc(CO)o1 | 0.0617 | -0.496 (inactive) | 0.0225 | -0.0569 | 0.317 | -0.22 | -0.237 | 0.558 | 0.686 | 0.695 |
| CC(C)C[C@@H]1NC(=O)CNC(=O)[C@@]23C(=O)N[C@@H](Cc4ccccc4)C2[C@H](C)[C@@]2(C)O[C@H]2C3/C=C/C/C=C\CNC1=O (stereo not given in full) | -0.007 | 0.692 (inactive) | 0.0026 | -0.102 | 0.461 | 0.718 | 0.461 | 1.29 | 0.764 | -0.404 |
| CC(C)C(CO)N1C(=O)[C@@H]2[C@H]3C(=O)OCC=C[C@H]3OC23C=CCN(C(C)(C)C)C(=O)[C@@H]13 (stereo not given in full) | -0.0498 | -0.343 (inactive) | -0.252 | -0.168 | 0.409 | -0.843 | -0.495 | -1.41 | -0.109 | 0.0282 |
| COc1cc2c(cc1OC)CN(C(=O)[C@@H]1[C@H]3C(=O)O[C@H](c4ccccc4)[C@H](c4ccccc4)N3[C@H](c3ccc(O)cc3)[C@@]13C(=O)Nc1ccc(C#CCCO)cc13)CC2 | 0.571 | 0.37 (inactive) | -0.0699 | -0.113 | 0.606 | 1.08 | 0.78 | 1.13 | 0.481 | 0.754 |
| COc1ccc(C#Cc2ccc3c(c2)[C@]2(C(=O)N3)[C@H](C(=O)Nc3nc4ccccc4s3)[C@H]3C(=O)O[C@H](c4ccccc4)[C@H](c4ccccc4)N3[C@@H]2c2ccccc2OCCO)cc1 | 0.656 | 0.0221 (inactive) | 0.0942 | -0.149 | 0.564 | 1.46 | 0.476 | 1.25 | -0.0198 | 1.13 |
| [N-]=[N+]=Nc1ccccc1C[C@@]1(C(=O)O)N=C(c2ccc(OCCCO)cc2)O[C@@H]1c1ccccc1N=[N+]=[N-] | 0.612 | 0.95 (inactive) | 0.126 | 0.13 | 0.457 | 2.49 | 1.66 | 1.3 | -0.91 | 1.15 |
| COCC(=C=CC[C@@H](O)c1ccc(OCCO)cc1)CCO | -0.201 | 1.21 (inactive) | -0.17 | -0.0859 | 0.838 | 1.25 | 0.83 | 0.847 | 0.136 | -0.139 |
| C=C(CCCC)C(=O)CC[C@H](OC(C)=O)c1ccc(OCCO)cc1 | 0.551 | 0.517 (inactive) | -0.292 | -0.181 | -0.43 | -0.543 | -0.52 | -0.578 | -0.858 | 0.924 |
| O=C(N1CCOCC1)[C@@]1(CCS(=O)(=O)c2ccccc2)N=C(c2ccc(OCCCO)cc2)O[C@H]1c1ccccc1 | 1.06 | 0.55 (inactive) | 0.211 | 0.0228 | 0.853 | 3.1 | -0.152 | 1.31 | -0.56 | 1.2 |
| CN1C(=O)C2C=CC(C(O)c3ccc(I)cc3)N(Nc3ccccc3)C2C1=O (stereo not given) | 0.939 | 0.412 (inactive) | 0.323 | -0.0389 | 0.547 | 1.91 | 0.595 | 1.14 | 0.569 | 1.15 |
| COC(=O)[C@@]1(Cc2ccc(F)cc2)[C@H]2c3cc(C(=O)N(C)C)n(Cc4c(CO)[nH]cc(C)c4=O)c3C[C@H]2CN1C(=O)c1ccccc1 | 0.569 | 0.266 (inactive) | 0.26 | 0.224 | 0.866 | 0.816 | 1.41 | -0.279 | 0.146 | -0.189 |
| O=C1OCC=C[C@H]2OC34C=CCN(c5ccc6ccccc6c5)C(=O)[C@H]3N(CCCCCO)C(=O)[C@@H]4[C@@H]12 (stereo not given in full) | 0.712 | -0.834 (inactive) | -0.292 | -0.0176 | 0.309 | 1.25 | -0.148 | -0.702 | -1.27 | -0.388 |
| C=C[C@@H](C)[C@H](O)c1ccc(OCCO)cc1 | 0.189 | 0.0275 (inactive) | -0.529 | -0.206 | 0.799 | 0.28 | -0.343 | -0.885 | -0.49 | -1.01 |
| CCOC(=O)C1=C[C@@H](C(C)(C)C)N(S(=O)(=O)c2ccc(C)cc2)[C@H]1c1cccc(Cl)c1 | 0.91 | -0.244 (inactive) | 0.0311 | -0.037 | 0.232 | 1.15 | 0.596 | 1.3 | 0.0761 | 1.11 |
| C=C(CCCC)C(=O)CC[C@H](OC(=O)c1ccccc1-c1ccccc1C(=O)O)c1ccccc1OCCO | 0.0147 | -0.104 (inactive) | -0.104 | -0.189 | 0.693 | 0.043 | 0.61 | 0.203 | 0.277 | -0.496 |
| CN1C(=O)C2C=CC(C(O)c3cc(C(F)(F)F)cc(C(F)(F)F)c3)N(NC(=O)OC(C)(C)C)C2C1=O (stereo not given) | 1.04 | 0.622 (inactive) | 0.465 | 0.0753 | 0.604 | 2.87 | 0.403 | 1.3 | -1.08 | 1.17 |
| C=CCN1C(=O)[C@]2(O[C@H](CCO)[C@@H]([Si](C)(C)c3ccc(OC)cc3)[C@@H]2C)c2cc(N3C(=O)COc4ccccc43)ccc21 | 0.427 | 0.0421 (inactive) | 0.0039 | -0.175 | 0.418 | 0.751 | 0.78 | 0.804 | -0.153 | 0.919 |
| [N-]=[N+]=Nc1ccccc1C[C@]1(C(=O)O)N=C(c2ccc(OCCCO)cc2)O[C@H]1c1ccccc1 | 0.784 | 0.0778 (inactive) | -0.0316 | -0.121 | 0.601 | 2.58 | 0.266 | 0.822 | -1.09 | 0.552 |
